Experimental data reported in PubChem BioAssay (Tox21).
Results filed as inconclusive are left out. Values without a mark were called inactive. The source made the active and inactive calls. Unless noted, calls come from the whole dose curve; as a rule, active = well fitted cell-killing curve with a large enough effect in the repeat runs; inconclusive = weak or mixed curves; inactive = no such curve, though single readings can be large or run the other way.

tested on: not listed separately; experiment: qHTS assay to identify small molecule antagonists of the peroxisome proliferator-activated receptor delta (PPARd) signaling pathway - cell viability counter screen (AID 743213); conditions: PPARd-bla HEK293H viability, CellTiter-Glo luminescence, 17 h; series mostly up to 62 µM; viability change, negative = cytotoxic: at the top concentration; note: nearly all actives have a fitted effect of over 50% in size
In short: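 HEK293H PPARd UAS-bla cells, 5 h pre-incubation, compound + L165041 300 nM final, 17 h 37 C; B/G FRET substrate 2 h RT; then CellTiter-Glo 30 min RT, luminescence.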
% is set by controls: 0 for no effect and ±100 for the full control effect.

Compound	viability change, negative = cytotoxic	Potency
COC(=O)[C@@H](N)CCCN/C(N)=N/[N+](=O)[O-]	6.83%	
CCNc1nc(Cl)nc(NC(C)(C)C)n1	9.25%	
CC(C)[N+](C)(CCC(C(N)=O)(c1ccccc1)c1ccccc1)C(C)C	12.3%	
CCOC(=O)N(C)N=O	0.0148%	
c1cncc([C@@H]2CCCCN2)c1	-13.6%	
CCOC(=O)CCl	22.1%	
Cc1ccc(-c2nc3ccc(C)cn3c2CC(=O)N(C)C)cc1	19.8%	
Cc1ccc2cc(C)ccc2c1	-16.4%	
C=CCN1CC[C@]23CCCC[C@H]2[C@H]1Cc1ccc(O)cc13	-8.27%	
N#CC(Br)(Br)C(N)=O	1.86%	
COc1cccc(C=O)c1	20.8%	
C#CC(C)(C)O	2.03% [at 80.4 µM]	
CCN[C@H](C)Cc1cccc(C(F)(F)F)c1	-0.433% [at 80.4 µM]	
CCOc1cc(OP(=S)(OC)OC)nc(CC)n1	11.3%	
Brc1c(Br)c(Br)c(Br)c(Br)c1Br	-8.99% [at 6.26 µM]	
Cc1cc(OC(=O)N(C)C)nn1C(=O)N(C)C	9.5%	
ClC1=C(Cl)C2(Cl)C(CBr)CC1(Cl)C2(Cl)Cl (stereo not given)		inactive
CN(C)CCN(C)C	3.13%	
O=C(CCl)NCO	4.75%	
CC[C@H](O)C(C[C@H](C)N(C)C)(c1ccccc1)c1ccccc1	-26.1% [at 80.4 µM]	
O=CCCl	3.3%	
Cn1c(N)nc2c3cccnc3ccc21	11.3%	
C=CCc1cc(OC)c2c(c1)OCO2	-0.669% [at 80.4 µM]	
Oc1ccc2c3c1O[C@H]1[C@@H](O)C=C[C@H]4[C@@H](C2)NCC[C@@]341	1.37% [at 80.4 µM]	
CCOC(=O)C(SP(=S)(OC)OC)c1ccccc1 (stereo not given)	-13%	
O=c1[nH]oc2c1CCNC2	10.5%	

molecular target: Peroxisome proliferator-activated receptor delta (Homo sapiens) (UniProt Q03181); experiment: qHTS assay to identify small molecule antagonists of the peroxisome proliferator-activated receptor delta (PPARd) signaling pathway (AID 743215; active = well fitted inhibition curve with a large enough effect in the signal ratio in the repeat runs, not every such curve was filed as active; the % refers to the signal ratio;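 note: cells stimulated with agonist L165041 at 300 nM final during compound exposure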); conditions: HEK293H PPARd-UAS-bla, beta-lactamase FRET ratio, antagonist, 17 h; series mostly up to 62 µM; ratio activity, negative = inhibition: at the top concentration
In short: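 Antagonist-mode beta-lactamase reporter screen: HEK293H cells with UAS-bla under PPARd control, stimulated by 300 nM L165041 (final) alongside test compound for 17 h at 37 C, then FRET fluorescence after 2 h substrate incubation.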

Chain of Peroxisome proliferator-activated receptor delta (Homo sapiens) (Q03181 whole entry, looked up): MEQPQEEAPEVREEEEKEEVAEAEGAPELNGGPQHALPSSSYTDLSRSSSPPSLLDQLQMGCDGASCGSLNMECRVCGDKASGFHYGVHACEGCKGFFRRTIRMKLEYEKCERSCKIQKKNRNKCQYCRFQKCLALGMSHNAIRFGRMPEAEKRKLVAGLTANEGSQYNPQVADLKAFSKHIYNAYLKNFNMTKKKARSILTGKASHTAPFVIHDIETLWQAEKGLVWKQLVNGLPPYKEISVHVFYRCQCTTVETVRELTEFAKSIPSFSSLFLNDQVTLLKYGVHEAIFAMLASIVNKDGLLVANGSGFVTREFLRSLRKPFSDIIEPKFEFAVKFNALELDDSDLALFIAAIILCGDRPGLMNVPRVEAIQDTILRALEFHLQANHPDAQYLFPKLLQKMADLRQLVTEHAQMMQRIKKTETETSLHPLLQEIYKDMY

Compound	ratio activity, negative = inhibition	Potency
COC(=O)[C@@H](N)CCCN/C(N)=N/[N+](=O)[O-]	2.38%	
CCNc1nc(Cl)nc(NC(C)(C)C)n1	2.74%	
CCOC(=O)N(C)N=O	19.6%	
c1cncc([C@@H]2CCCCN2)c1	7.99%	
CCOC(=O)CCl	-1.53%	
NCCOS(=O)(=O)O	13.7%	
C[C@H](N)C(=O)c1ccccc1	4.19% [at 80.4 µM]	
C#CC(C)(C)O	15.9% [at 80.4 µM]	
CCN[C@H](C)Cc1cccc(C(F)(F)F)c1	-2.13% [at 80.4 µM]	
CCOc1cc(OP(=S)(OC)OC)nc(CC)n1	25.3%	
Brc1c(Br)c(Br)c(Br)c(Br)c1Br	-21.8% [at 6.26 µM]	
Cc1cc(OC(=O)N(C)C)nn1C(=O)N(C)C	5.57%	
ClC1=C(Cl)C2(Cl)C(CBr)CC1(Cl)C2(Cl)Cl (stereo not given)		inactive
CN(C)CCN(C)C	1.86%	
O=C(CCl)NCO	14%	
CC[C@H](O)C(C[C@H](C)N(C)C)(c1ccccc1)c1ccccc1	0.508% [at 80.4 µM]	
Cn1c(N)nc2c3cccnc3ccc21	8.96%	
Cl/C=C/CCl	4.78% [at 80.4 µM]	
C=CCc1cc(OC)c2c(c1)OCO2	-0.163% [at 80.4 µM]	
